LEDGF integ inh: blockers of LEDGF/p75-dependent integrase strand transfer – biochemical, TR-FRET, high throughput, primary screen | HIV-1 integrase (with human LEDGF/p75) | TR-FRET IN-LEDGF/p75 DNA integration, Eu/Cy5 | inhibition, % at 3.7 µM | 0.64% of 370,000 active;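 active means inhibition above the screen-wide mean plus 3 SD, cut at about 13% in these data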;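 further: signal is the Cy5 over europium emission ratio at 671 and 618 nm; 0% = plate median of compound wells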
UHRF1 binding: UHRF1 methylated DNA binding inhibitors, primary screen, counter-screen for MBD2 inhibitor project, biochemical, TR-FRET, human UHRF1, single concentration; 0.75% of 370,000 active; inhibition, % at 4.4 µM; UHRF1 binding to methylated oligo;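 further: UHRF1 SRA domain binding a hemimethylated CpG hairpin DNA probe; 0% = median of test compound wells and 100% = reference inhibitor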
CASP6 VEID inh: human caspase-6 inhibitors, primary screen, biochemical, VEID-R110 fluorescence, single point, set 2; P55212; purified caspase-6, Z-VEID-R110 cleavage fluorescence; inhibition, % at 12.5 µM; 0.53% of 350,000 active; AID 686996, 2013;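 active means mean inhibition across replicates at least about 35%, with every replicate also reaching that limit, limit read from the data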;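 further: 0% = median of neutral control wells and 100% = no fluorescence left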
MBD2 DNA inh: inhibitors of MBD2 binding to methylated DNA, primary screen, biochemical, TR-FRET, DNA-binding domain, human; Methyl-CpG-binding domain protein 2 (Homo sapiens), Q9UBB5; MBD2 binding to methylated oligonucleotide; inhibition, % at 4.4 µM; 0.31% of 370,000 active; AID 686964, 2013; in the data active means inhibition above about 13%
Target sequence (Q9UBB5 whole entry, looked up, the tested form may be a part): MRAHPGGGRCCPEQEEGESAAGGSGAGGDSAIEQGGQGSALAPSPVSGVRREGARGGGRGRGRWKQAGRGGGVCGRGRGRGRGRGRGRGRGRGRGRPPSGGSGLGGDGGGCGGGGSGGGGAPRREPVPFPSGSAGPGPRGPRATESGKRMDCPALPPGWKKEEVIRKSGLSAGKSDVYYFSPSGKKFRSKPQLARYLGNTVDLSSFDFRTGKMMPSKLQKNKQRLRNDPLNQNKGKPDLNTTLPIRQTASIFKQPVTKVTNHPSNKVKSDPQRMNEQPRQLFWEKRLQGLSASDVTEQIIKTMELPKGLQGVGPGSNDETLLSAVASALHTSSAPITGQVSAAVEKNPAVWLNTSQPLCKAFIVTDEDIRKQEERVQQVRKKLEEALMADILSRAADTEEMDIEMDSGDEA
UHRF1 ctr MBD2: UHRF1 methylated DNA binding inhibitors, counter-screen for MBD2 inhibitor project, biochemical, TR-FRET, human UHRF1; shares compounds with MBD2 DNA inh; UHRF1 binding to methylated oligonucleotide; inhibition, % at 4.4 µM; 25% of 1,000 active; AID 720530, 2013;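 further: UHRF1 SRA domain binding a labeled hemimethylated CpG hairpin DNA; 0% = vehicle only and 100% = reference inhibitor with vehicle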
MBD2 confirm: inhibitors of MBD2 binding to methylated DNA, confirmation, biochemical, TR-FRET, DNA-binding domain, human. shares compounds with MBD2 DNA inh. inhibition, % at 4.4 µM. TR-FRET MBD2-DBD binding to methylated oligonucleotide. AID 720531, 2013. 26% of 1,000 active; in the data active means inhibition above about 14%
* marks the source's active call; other numbers are inactive results. Hits are enriched below; roughly 1.4% of the tested compounds scored in any of these assays. Unless noted, no stated cut-off is given here; in the data, active means inhibition above about 21%; inactive means the rest.

Screening CCC(=O)c1ccc(OCC(=O)OC(C)C(=O)NCc2ccc3c(c2)OCO3)cc1 (configuration not stated) returned LEDGF integ inh 2, UHRF1 binding -1, CASP6 VEID inh 0, MBD2 DNA inh 79*, UHRF1 ctr MBD2 9 and MBD2 confirm 2.
Screening CCCNC(=O)N(C)C[C@H]1Oc2cc(C#CC3CC3)ccc2S(=O)(=O)N([C@@H](C)CO)C[C@@H]1C returned CASP6 VEID inh -2.
Screening NCC[C@@H]1CC[C@@H](NC(=O)NC2CCCCC2)[C@H](CO)O1 returned CASP6 VEID inh 0.
For O=S(=O)(N=C1C=CC(=NS(=O)(=O)c2ccccc2)c2ccccc21)c1ccccc1 the results were LEDGF integ inh 9, UHRF1 binding 5, CASP6 VEID inh 13 and MBD2 DNA inh -8.
C[C@@H]1CN([C@@H](C)CO)C(=O)Cc2cc(NC(=O)C3CCCCC3)ccc2O[C@H]1CN(C)C(=O)Nc1ccc(C(F)(F)F)cc1 was read as CASP6 VEID inh -4.
Screening COCc1cc(N2CCN(C(=O)OC(C)(C)C)C[C@H]2C)ccc1N1CC[C@H](O)C1 returned LEDGF integ inh 5, UHRF1 binding -5, CASP6 VEID inh 10 and MBD2 DNA inh -5.
`C/C=C/c1ccc([C@@H]2[C@H](CO)N(C(C)=O)[C@H]2CNC(=O)CC2CC2)cc1` gave CASP6 VEID inh -2.
For C=CCN1[C@H](CO)[C@H](c2ccc(C#CC3(O)CCCC3)cc2)[C@@H]1C#N the results were LEDGF integ inh 3, UHRF1 binding 19, MBD2 DNA inh 14*, UHRF1 ctr MBD2 5 and MBD2 confirm 11.
For C=C(C)C(=O)Nc1cccc(C2=NOC3(C2)C[C@@H](C(N)=O)N(C(=O)CCCCC)C3)c1 (some centres not stated) the results were LEDGF integ inh 41*, UHRF1 binding 90*, CASP6 VEID inh 59*, MBD2 DNA inh 44*, UHRF1 ctr MBD2 100* and MBD2 confirm 82*.
For Cc1cc(C)c(OCC(=O)OCC(=O)NNC(=O)c2ccccc2F)c(C)c1 the results were LEDGF integ inh -7, UHRF1 binding 3, CASP6 VEID inh 0, MBD2 DNA inh 22*, UHRF1 ctr MBD2 5 and MBD2 confirm 2.
COc1ccc(C(=O)OCC(=O)c2ccc[nH]2)cc1 was read as LEDGF integ inh 8, UHRF1 binding 13, CASP6 VEID inh 4, MBD2 DNA inh 67*, UHRF1 ctr MBD2 9 and MBD2 confirm 2.
`CNC(=O)C[C@@H]1CC[C@@H]2[C@@H](COc3ccc(NC(=O)c4ccccc4Cl)cc3C(=O)N2C)O1` gave CASP6 VEID inh -1.
For O=C(/C=C/c1ccc(-c2ccccc2[N+](=O)[O-])o1)c1ccco1 the results were LEDGF integ inh 11, UHRF1 binding 34*, CASP6 VEID inh 7, MBD2 DNA inh 14*, UHRF1 ctr MBD2 5 and MBD2 confirm -1.
CC(C)CC#Cc1cnc2c(c1)C(=O)N([C@H](C)CO)C[C@@H](C)[C@@H](CN(C)Cc1ccccc1)O2 was read as CASP6 VEID inh 1.
`O=C(CCS(=O)(=O)c1cc2c(cc1Cl)NC(=O)CO2)NCCc1ccccc1` gave LEDGF integ inh 3, UHRF1 binding -1, CASP6 VEID inh -1, MBD2 DNA inh 31*, UHRF1 ctr MBD2 7 and MBD2 confirm 0.
For Cc1ccc(C)c(S(=O)(=O)N2CCN(c3ncccn3)CC2)c1 the results were LEDGF integ inh -2, UHRF1 binding 3, CASP6 VEID inh -1, MBD2 DNA inh 15*, UHRF1 ctr MBD2 8 and MBD2 confirm 3.
`C[C@@H]1CN([C@@H](C)CO)C(=O)c2cc(NC(=O)CCC(F)(F)F)ccc2O[C@H]1CN(C)C(=O)Nc1ccccc1` gave CASP6 VEID inh 0.
Screening C(=N\Nc1nc2ccccc2s1)/c1cccs1 returned LEDGF integ inh 1, UHRF1 binding 0 and MBD2 DNA inh 2.
Cc1noc(C)c1NC(=O)N(C)C[C@H]1Oc2c(NC(=O)c3ccc(-c4nccs4)cc3)cccc2C(=O)N([C@H](C)CO)C[C@@H]1C was read as CASP6 VEID inh 0.
`Cc1ccc2nc(-c3cccc(Cl)c3)c(Cc3ccsc3)n2c1` gave LEDGF integ inh -1, UHRF1 binding 20, CASP6 VEID inh -4, MBD2 DNA inh 13*, UHRF1 ctr MBD2 9 and MBD2 confirm 5.
CCOC(=O)CSc1nc(C(C)C)nc2sc(C)c(C)c12 was read as LEDGF integ inh -1, UHRF1 binding 2, CASP6 VEID inh 2, MBD2 DNA inh 45*, UHRF1 ctr MBD2 2 and MBD2 confirm 4.
Screening CO[C@H]1CN(C)C(=O)c2cc(NC(=O)C3CCC3)ccc2OC[C@@H](C)N(C(=O)NC(C)C)C[C@H]1C returned CASP6 VEID inh 2.
`CCOC(=O)C1CCN(CC(=O)Nc2c(C(=O)OC)[nH]c3cccc(Cl)c23)CC1` gave LEDGF integ inh 2, UHRF1 binding -1, MBD2 DNA inh 14*, UHRF1 ctr MBD2 3 and MBD2 confirm 6.
Screening COc1ccc(S(=O)(=O)NCc2ccncc2)cc1NC(=O)c1ccccc1 returned LEDGF integ inh 4, UHRF1 binding 33*, CASP6 VEID inh -3, MBD2 DNA inh 16*, UHRF1 ctr MBD2 5 and MBD2 confirm 2.
`O=C(C[C@H]1CC[C@@H](NC(=O)c2cccc(F)c2)[C@H](CO)O1)Nc1nccs1` gave CASP6 VEID inh 1.
COc1ccc(-c2nc3c(C(=O)NCCN(C)C)cccc3c3ccccc23)cc1 was read as LEDGF integ inh -7, UHRF1 binding -14, CASP6 VEID inh -15 and MBD2 DNA inh 13.
`CCC1CCc2c([nH]c3ccccc3c2=O)O1` (configuration not stated) gave LEDGF integ inh 5, UHRF1 binding 22*, MBD2 DNA inh 13*, UHRF1 ctr MBD2 6 and MBD2 confirm 0.
`CC1OC(CC(=O)O)CC2=C1C(=O)c1c(O)cccc1C2=O` (configuration not stated) gave LEDGF integ inh 40*, UHRF1 binding 18, CASP6 VEID inh 93* and MBD2 DNA inh -8.

Source: PubChem (several laboratories)
